# ST2 IL33 inh: IL1RL1 inhibition; Q01638; AlphaLISA ST2-Fc/biotin-IL-33 interaction, 1 h; inhibition, % for hits at 17 µM; actives 2.3% (n = 78,000); AID 1259354; in the data active = inhibition above about 30%
# An asterisk follows results filed as active; i = inactive; ! = a repeat was not active. The sample as a whole holds a higher share of hits than the screen did.
SMILES,ST2 IL33 inh
CCc1nnc(NC(=O)CSc2nc(-c3cccs3)cc(C(F)(F)F)c2C#N)s1,i
COc1ccc(Br)cc1/C=C1\N=C(c2ccc(OC)c([N+](=O)[O-])c2)OC1=O,i
COc1ccc(OC)c(NC(=O)C(c2ccccc2)c2ccccc2)c1,i
CCn1c(C(=O)O)c(CC(=O)N2CCN(c3ccccc3)CC2)c2ccccc21,i
COCCn1c(CCCC(=O)NCc2ccccc2)nc2cccnc21,i
COc1ccc(OC)c(/C=C2\N=C(c3cccs3)OC2=O)c1,i
O=C(c1ccoc1)N1CC[C@@H](N2CCN(c3ccccc3F)CC2)[C@H](O)C1,i
O=[N+]([O-])c1ccc(S(=O)(=O)N2CCN(c3ccc(Cl)cc3)CC2)cc1,33%*
O=C(NCCCN1CCCCCC1)c1cc2cc3ccc(Cl)cc3nc2o1,44%*!
O=C(CCC1CCN(Cc2sc3ccccc3c2Cl)CC1)N1CCOCC1,i
COc1cc([N+](=O)[O-])cc(CN2CCN(c3ccccc3F)CC2)c1O,i
CCOC(=O)C1=C(C)Nc2nc(SCc3ccccc3)[nH]c(=O)c2C1c1ccc(F)cc1 (stereo not given),i
CC(=O)Nc1ccc(S(=O)(=O)Nc2ccc(C(C)C)cc2)cc1,i
Cc1ccc(S(=O)(=O)CCC#N)cc1C,i
Cc1cc(C)nc(Sc2ncnc3sc4c(c23)CCCC4)n1,i
Cc1ccccc1-c1c(C(F)(F)F)oc2c(C)c(O)ccc2c1=O,i
Cc1ccc(N2C(=O)c3cccnc3C2=O)c(C)c1,i
CCN(CC)CCNC(=O)c1cc2cc3cc(OC)ccc3nc2s1,i
CCOc1cc(/C=C(\C#N)c2nn(-c3ccccc3)c(N)c2C#N)cc(Br)c1OC,31%*
NC(=O)c1ccc(NC(=O)C(c2ccccc2)c2ccccc2)cc1,i
C=C(C)Cn1c(CCNC(=O)COc2ccccc2)nc2ccccc21,i
O=C(O)C1C2C=CC(O2)C1C(=O)Nc1ccc2c(c1)OCO2 (stereo not given),31%*
Cc1sc2nc(SCC(N)=O)[nH]c(=O)c2c1C,i
COc1ccc(OC)c(C(=O)c2coc3ccc(O)cc23)c1,i
COc1ccc(OC)c(/C=C2\C(=O)Nc3ccc(Br)cc32)c1,35%*
SMILES,ST2 IL33 inh
CCOc1ccc(N2C(=O)Nc3ccc(Br)cc3C2(O)C(=O)NC2CC2)cc1 (stereo not given),i
Cc1nnc(-c2cccc(NC(=O)C3CCCCN3C(=O)c3ccco3)c2)s1 (stereo not given),i
COc1ccccc1C(CC(=O)O)c1ccc2c(c1)OCO2 (stereo not given),i
CCCN=C(NS(=O)(=O)c1ccc(C)cc1)c1ccc(F)cc1,i
Cn1nc(C(=O)Nc2ccc(Br)cc2)cc1C(=O)Nc1ccc(Br)cc1,i
Cc1cc(C(=O)O)c2ccccc2n1,i
CCN(CC)c1ccc(NC(=O)Cc2ccccc2)cc1,36%*

# Compound activity (PubChem)
